# Activity calls are given as the source filed them.
# Assays:
# [1] = tested on: PRMT1 (protein arginine N-methyltransferase 1); test: PRMT1 binders on small-molecule microarrays, primary screen, biochemical, small-molecule microarray, 635 nm fluorescence (AID 1088); settings: small-molecule microarray binding, higher = more signal;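 note: binding of Prmt1 protein to compounds spotted on small-molecule microarray slides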
# [2] = yeast growth modulation, basal conditions, primary screen, YJM789 clinical isolate, OD600, 24 h (AID 1089);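 note: growth of clinical yeast isolate S. cerevisiae YJM 789 seeded 1000 cells per well; test concentration not given here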; settings: S. cerevisiae YJM789 growth, higher = more signal, called active from +8 up or from −8 down
# [3] = fission yeast growth modulation, primary screen, strain 972, OD600, 24 h, no modulator (AID 1090);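 note: basal condition with compound alone and no growth modifier present; test concentration not given here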; settings: S. pombe 972 growth, higher = more signal, called active from +8 up or from −8 down
# [4] = S. cerevisiae growth modulation with rapamycin, primary screen, strain BY4716, OD600, 96 h (AID 1091); settings: higher = more signal, called active from +8 up or from −8 down; note: test concentration not given here
# [5] = target: Torsin-1A-interacting protein 2 (Homo sapiens) (UniProt Q8NFQ8); test: LULL1 binders on small-molecule microarray, primary screen, cell lysate, human LULL1 lysate, 635/667 nm fluorescence (AID 1092); settings: hLULL1 lysate binding, 635 nm fluorescence, higher = more signal;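 note: probe is lysate of COS7 cells overexpressing human LULL1; score merges per-feature 667 nm fluorescence with signal-to-noise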
# Chain of Torsin-1A-interacting protein 2 (Homo sapiens) (Q8NFQ8 whole entry, looked up): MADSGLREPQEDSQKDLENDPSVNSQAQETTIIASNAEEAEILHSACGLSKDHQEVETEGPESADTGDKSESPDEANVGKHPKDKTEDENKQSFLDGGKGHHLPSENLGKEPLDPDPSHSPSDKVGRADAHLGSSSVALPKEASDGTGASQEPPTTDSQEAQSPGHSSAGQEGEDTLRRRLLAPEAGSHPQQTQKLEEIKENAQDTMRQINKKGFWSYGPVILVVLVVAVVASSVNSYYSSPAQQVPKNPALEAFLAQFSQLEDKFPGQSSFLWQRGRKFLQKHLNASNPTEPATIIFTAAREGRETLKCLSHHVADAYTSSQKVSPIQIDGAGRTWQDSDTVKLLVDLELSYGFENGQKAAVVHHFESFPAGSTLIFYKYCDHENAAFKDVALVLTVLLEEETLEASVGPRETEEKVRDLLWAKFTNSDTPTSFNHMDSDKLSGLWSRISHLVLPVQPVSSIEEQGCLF
# [6] = E. coli growth modulation, two-sided OD650, primary screen, E. coli filamentation project, strain DRC41, 24 h (AID 1093); settings: OD650, 24 h, higher = more signal, called active from +8 up or from −8 down;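 note: MC1000 strain lacking acrAB efflux and sulA so SOS filamentation is blocked; test concentration not given here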
# [7] = small-molecule microarray binders of probe aLefty2, primary screen, biochemical, biotinylated probe, 635/667 nm fluorescence (AID 1094); settings: higher = more signal;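 note: score merges spot fluorescence near 667 nm with spot signal-to-noise ratio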
# [8] = tested on: Noggin (protein binding on small-molecule microarray); test: Noggin binders on small-molecule microarray, primary screen, biochemical, 635/667 nm fluorescence (AID 1095); settings: 635 nm fluorescence, higher = more signal;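 note: score merges 667 nm feature fluorescence with signal to noise over triplicate slides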
# [9] = target: Neurogenic locus notch homolog protein 3 (Homo sapiens) (UniProt Q9UM47); test: NOTCH3 binders on small-molecule microarray, primary screen, biochemical, 635/667 nm fluorescence (AID 1096); settings: NOTCH3 binding, 635 nm fluorescence, higher = more signal
# Chain of Neurogenic locus notch homolog protein 3 (Homo sapiens) (Q9UM47 whole entry, looked up): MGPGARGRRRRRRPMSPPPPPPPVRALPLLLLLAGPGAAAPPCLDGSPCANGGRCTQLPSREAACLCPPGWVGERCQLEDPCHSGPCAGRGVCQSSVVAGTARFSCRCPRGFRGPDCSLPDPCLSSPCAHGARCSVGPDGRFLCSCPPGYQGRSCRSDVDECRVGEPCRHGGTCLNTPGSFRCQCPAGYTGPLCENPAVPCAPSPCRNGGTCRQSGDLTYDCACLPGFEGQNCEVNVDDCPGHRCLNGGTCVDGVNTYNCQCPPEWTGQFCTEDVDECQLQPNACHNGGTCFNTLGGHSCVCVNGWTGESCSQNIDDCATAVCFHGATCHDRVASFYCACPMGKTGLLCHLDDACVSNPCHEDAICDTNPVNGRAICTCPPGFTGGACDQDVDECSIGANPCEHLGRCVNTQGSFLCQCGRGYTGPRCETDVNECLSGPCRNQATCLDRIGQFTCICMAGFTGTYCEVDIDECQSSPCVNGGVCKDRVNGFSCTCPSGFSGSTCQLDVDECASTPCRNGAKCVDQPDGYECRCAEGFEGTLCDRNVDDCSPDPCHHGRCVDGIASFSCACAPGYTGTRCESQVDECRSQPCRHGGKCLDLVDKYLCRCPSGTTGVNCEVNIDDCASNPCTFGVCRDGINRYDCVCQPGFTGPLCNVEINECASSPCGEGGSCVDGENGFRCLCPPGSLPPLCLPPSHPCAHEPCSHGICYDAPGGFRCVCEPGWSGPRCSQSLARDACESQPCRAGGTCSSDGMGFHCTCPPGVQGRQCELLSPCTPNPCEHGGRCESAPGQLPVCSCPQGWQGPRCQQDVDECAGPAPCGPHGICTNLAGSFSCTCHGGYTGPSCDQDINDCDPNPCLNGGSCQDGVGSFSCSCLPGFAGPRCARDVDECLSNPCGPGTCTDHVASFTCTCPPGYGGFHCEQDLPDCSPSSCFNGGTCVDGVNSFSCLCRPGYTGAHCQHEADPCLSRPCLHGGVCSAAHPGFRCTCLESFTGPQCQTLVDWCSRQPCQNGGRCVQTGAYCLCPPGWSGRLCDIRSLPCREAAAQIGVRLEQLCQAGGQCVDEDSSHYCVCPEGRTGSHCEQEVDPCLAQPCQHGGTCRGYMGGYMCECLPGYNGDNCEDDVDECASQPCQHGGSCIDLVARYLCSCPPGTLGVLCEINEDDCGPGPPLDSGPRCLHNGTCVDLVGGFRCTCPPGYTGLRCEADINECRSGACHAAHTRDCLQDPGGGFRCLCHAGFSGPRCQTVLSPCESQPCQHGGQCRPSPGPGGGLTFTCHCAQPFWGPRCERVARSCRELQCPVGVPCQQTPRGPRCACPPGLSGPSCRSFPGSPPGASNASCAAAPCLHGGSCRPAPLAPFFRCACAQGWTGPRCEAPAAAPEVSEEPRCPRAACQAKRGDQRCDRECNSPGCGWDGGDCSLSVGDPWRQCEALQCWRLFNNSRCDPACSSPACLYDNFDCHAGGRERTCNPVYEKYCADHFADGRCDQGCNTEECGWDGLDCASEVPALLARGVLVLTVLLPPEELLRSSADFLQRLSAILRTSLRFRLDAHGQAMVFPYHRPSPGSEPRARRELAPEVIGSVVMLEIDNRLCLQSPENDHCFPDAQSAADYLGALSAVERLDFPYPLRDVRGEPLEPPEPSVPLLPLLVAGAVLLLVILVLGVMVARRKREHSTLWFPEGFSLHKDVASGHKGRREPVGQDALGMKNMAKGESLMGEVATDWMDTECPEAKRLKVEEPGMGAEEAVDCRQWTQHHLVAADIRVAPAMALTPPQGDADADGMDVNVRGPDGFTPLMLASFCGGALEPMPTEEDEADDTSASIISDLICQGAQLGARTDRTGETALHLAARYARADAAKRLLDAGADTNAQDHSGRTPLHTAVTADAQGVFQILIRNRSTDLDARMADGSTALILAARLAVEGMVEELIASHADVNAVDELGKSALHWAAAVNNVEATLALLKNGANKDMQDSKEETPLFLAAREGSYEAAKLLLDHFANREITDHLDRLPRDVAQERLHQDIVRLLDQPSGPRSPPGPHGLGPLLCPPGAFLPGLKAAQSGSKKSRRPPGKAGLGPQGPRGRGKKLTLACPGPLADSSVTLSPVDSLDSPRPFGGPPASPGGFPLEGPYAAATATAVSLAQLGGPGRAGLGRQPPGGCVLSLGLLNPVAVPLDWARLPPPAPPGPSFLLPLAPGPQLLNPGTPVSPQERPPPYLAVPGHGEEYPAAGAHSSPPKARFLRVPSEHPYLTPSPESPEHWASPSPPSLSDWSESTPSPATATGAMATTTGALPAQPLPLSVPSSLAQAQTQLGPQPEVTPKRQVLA
# [10] = small-molecule microarray binders of probe aEGFR, primary screen, biochemical, biotinylated probe, 635/667 nm fluorescence (AID 1097); settings: higher = more signal;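 note: probe is a biotinylated anti-EGFR antibody binding compounds printed on slides; score combines fluorescence near 667 nm and signal to noise of each spot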
# [11] = tested on: Plasmodium falciparum Sir2 (PF13_0152, Sir2A); test: pfSir2 binders on small-molecule microarrays, primary screen, biochemical, small-molecule microarray, 635 nm fluorescence (AID 1098); settings: small-molecule microarray binding, fluorescence 635 nm; higher = more signal;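 note: score merges spot fluorescence intensity with its signal-to-noise ratio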
# [12] = small-molecule microarray binders of probe aDKK1, primary screen, biochemical, biotinylated probe, 635/667 nm fluorescence (AID 1099); settings: higher = more signal;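 note: score merges 667nm spot fluorescence with signal to noise across triplicate slides; reference of the scale not given here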
# [13] = small-molecule microarray binders of probe aCHRDL2, primary screen, biochemical, biotinylated probe, 635/667 nm fluorescence (AID 1100); settings: higher = more signal
# [14] = splicing luciferase reporter signal modulators, primary screen, spliceosome inhibition project, cell-based, HEK293, splice +/- reporter (AID 1101); settings: luminescence, 24 h, higher = more signal, called active from +8 up or from −8 down;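 note: HEK293 cells carrying a splicing-competent luciferase reporter gene; test concentration not given here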
# [15] = target: Fibroblast growth factor 10 (Homo sapiens) (UniProt O15520); test: FGF10 binders on small-molecule microarrays, primary screen, biochemical, small-molecule microarray, 635 nm fluorescence (AID 1102); settings: FGF10 binding, fluorescence 635 nm, higher = more signal
# Chain of Fibroblast growth factor 10 (Homo sapiens) (O15520 whole entry, looked up): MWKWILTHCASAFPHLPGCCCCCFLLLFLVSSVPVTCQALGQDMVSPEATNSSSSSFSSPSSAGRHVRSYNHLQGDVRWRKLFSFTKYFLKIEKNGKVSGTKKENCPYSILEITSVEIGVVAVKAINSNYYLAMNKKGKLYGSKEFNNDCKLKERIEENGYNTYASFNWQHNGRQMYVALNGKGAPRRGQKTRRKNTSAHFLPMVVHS
# [16] = tested on: glycogen synthase kinase-3 (GSK3A per assay name; protocol says GSK3B); test: GSK3 binders on small-molecule microarrays, primary screen, biochemical, small-molecule microarray, 635 nm fluorescence, GSK3A (AID 1103); settings: small-molecule microarray binding, fluorescence 635 nm; higher = more signal; note: the record names both GSK3A and GSK3B
# [17] = target: Epidermal growth factor receptor (Homo sapiens) (UniProt P00533); test: EGFR binders on small-molecule microarrays, primary screen, biochemical, small-molecule microarray, 635 nm fluorescence (AID 1104); settings: EGFR binding, higher = more signal;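 note: score merges 667 nm emission intensity with spot signal to noise over triplicate slides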
# Chain of Epidermal growth factor receptor (Homo sapiens) (P00533 whole entry, looked up): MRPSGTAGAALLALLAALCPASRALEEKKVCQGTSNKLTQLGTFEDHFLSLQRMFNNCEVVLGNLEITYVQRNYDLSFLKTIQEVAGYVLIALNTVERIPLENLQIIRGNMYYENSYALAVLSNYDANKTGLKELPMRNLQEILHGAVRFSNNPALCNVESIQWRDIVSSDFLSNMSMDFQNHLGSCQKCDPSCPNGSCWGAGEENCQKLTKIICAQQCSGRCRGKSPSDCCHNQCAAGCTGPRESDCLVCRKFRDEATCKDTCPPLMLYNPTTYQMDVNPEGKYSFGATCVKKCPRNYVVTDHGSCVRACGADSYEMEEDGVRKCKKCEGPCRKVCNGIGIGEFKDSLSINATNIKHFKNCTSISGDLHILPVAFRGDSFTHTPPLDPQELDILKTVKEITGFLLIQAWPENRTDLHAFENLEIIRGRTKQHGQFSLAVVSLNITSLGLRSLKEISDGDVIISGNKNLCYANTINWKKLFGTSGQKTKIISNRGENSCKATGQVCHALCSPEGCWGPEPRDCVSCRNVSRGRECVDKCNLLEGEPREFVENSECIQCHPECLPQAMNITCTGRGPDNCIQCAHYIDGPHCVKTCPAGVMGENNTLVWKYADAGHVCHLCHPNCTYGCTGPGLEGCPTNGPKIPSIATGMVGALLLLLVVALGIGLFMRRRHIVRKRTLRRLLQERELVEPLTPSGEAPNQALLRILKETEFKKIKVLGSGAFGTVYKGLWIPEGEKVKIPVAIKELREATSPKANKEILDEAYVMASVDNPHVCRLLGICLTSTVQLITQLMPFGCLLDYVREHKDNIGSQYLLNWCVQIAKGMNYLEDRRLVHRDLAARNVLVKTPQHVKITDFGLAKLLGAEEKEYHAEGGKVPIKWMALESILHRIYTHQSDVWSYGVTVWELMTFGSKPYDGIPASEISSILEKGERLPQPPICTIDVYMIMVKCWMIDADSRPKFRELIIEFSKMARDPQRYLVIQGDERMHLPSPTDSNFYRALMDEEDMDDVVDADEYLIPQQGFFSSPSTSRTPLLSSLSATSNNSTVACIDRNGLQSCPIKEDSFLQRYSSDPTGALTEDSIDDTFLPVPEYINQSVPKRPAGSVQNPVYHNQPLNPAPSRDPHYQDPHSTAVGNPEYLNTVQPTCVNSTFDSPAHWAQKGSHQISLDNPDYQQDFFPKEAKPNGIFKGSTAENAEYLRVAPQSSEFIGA
# [18] = target: Follistatin-related protein 3 (Homo sapiens) (UniProt O95633); test: FSTL3 binders on small-molecule microarrays, primary screen, biochemical, small-molecule microarray, 635 nm fluorescence (AID 1105); settings: FSTL3 binding, higher = more signal;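 note: score merges emission near 667 nm and signal to noise per printed spot across three slides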
# Chain of Follistatin-related protein 3 (Homo sapiens) (O95633 whole entry, looked up): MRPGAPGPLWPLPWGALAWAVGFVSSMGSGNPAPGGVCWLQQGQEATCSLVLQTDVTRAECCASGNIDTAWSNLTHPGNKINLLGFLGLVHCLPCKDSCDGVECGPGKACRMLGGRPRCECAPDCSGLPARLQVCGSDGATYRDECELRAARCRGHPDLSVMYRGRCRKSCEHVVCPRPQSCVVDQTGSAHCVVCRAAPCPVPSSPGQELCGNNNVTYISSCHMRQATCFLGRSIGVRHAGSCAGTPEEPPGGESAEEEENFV
# [19] = target: Dickkopf-related protein 1 (Homo sapiens) (UniProt O94907); test: DKK1 binders on small-molecule microarrays, primary screen, biochemical, small-molecule microarray, 635 nm fluorescence scan (AID 1106); settings: DKK1 binding, higher = more signal;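 note: score merges emission near 667 nm with signal to noise over three replicate slides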
# Chain of Dickkopf-related protein 1 (Homo sapiens) (O94907 whole entry, looked up): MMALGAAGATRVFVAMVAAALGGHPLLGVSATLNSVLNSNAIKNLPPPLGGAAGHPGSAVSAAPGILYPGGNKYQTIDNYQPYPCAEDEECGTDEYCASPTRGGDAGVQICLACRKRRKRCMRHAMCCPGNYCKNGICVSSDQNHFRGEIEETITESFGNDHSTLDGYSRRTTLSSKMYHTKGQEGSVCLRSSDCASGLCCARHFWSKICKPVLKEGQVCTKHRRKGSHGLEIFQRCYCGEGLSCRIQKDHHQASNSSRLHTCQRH
# [20] = tested on: Inhibin beta A chain (activin A); test: INHBA (activin A) binders on microarrays, primary screen, biochemical, small-molecule microarray, 635 nm fluorescence scan (AID 1107); settings: small-molecule microarray binding, higher = more signal;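 note: mouse activin A protein probed at 4.33 µg/mL on printed slides; score merges bound-protein fluorescence near 667 nm with spot signal-to-noise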
Structure (SMILES),composite z-score [1],z-score [2],z-score [3],z-score [4],composite z-score [5],z-score [6],composite z-score [7],composite z-score [8],composite z-score [9],composite z-score [10],composite z-score [11],composite z-score [12],composite z-score [13],z-score [14],composite z-score [15],composite z-score [16],composite z-score [17],composite z-score [18],composite z-score [19],composite z-score [20]
COC(=O)[C@H](C)NC(=O)CCC1CC(OC(=O)NCCc2ccc(F)cc2)CC2(CCCC(COC(=O)NCc3cccc(C(F)(F)F)c3)O2)O1 (stereo not given in full),0.292,-0.207 (inactive),1.18 (inactive),0.52 (inactive),1.79,0.723 (inactive),-0.0668,1.01,0.581,-0.0647,0.185,-0.528,-0.623,0.249 (inactive),0.951,0.359,0.873,1.31,1.41,0.0622
COC(=O)[C@H](C)NC(=O)CCC1CC(OC(=O)NCc2ccc3c(c2)OCO3)CC2(CCCC(COC(=O)NCC(c3ccccc3)c3ccccc3)O2)O1 (stereo not given in full),1.55,-0.256 (inactive),-0.58 (inactive),-0.122 (inactive),2.65,-0.502 (inactive),-0.118,1.5,1.06,0.0004,0.848,-0.33,-0.845,-0.845 (inactive),1.33,0.653,0.651,1.2,0.766,-0.473
CCOC(=O)[C@H](CC(C)C)NC(=O)CCC1CC(OC(=O)NCc2cccc3ccccc23)CC2(CCCC(COC(=O)NCCCN3CCCC3=O)O2)O1 (stereo not given in full),1.4,-0.139 (inactive),0.409 (inactive),-0.224 (inactive),1.68,-0.165 (inactive),-0.0998,0.822,1.12,-0.0238,0.389,-0.171,-0.38,-0.406 (inactive),0.408,0.819,0.384,0.787,0.583,0.0612
CC(C)=CCCC(C)=CCON=C1C[C@@H](O)[C@@H](O)[C@@H]2[C@@H]3C(=O)N(C[C@@H]4CCCO4)C(=O)[C@@H]3CC[C@H]12,1.56,0.46 (inactive),0.948 (inactive),0.036 (inactive),1.39,0.362 (inactive),-0.111,0.987,1.08,0.122,0.346,-0.257,-0.762,0.91 (inactive),1.37,1.25,1.29,1.39,1.46,1
CC[C@@H](c1ccccc1)n1c(=O)n2n(c1=O)[C@H]1[C@H](O)[C@@H]3O[C@@H]3C(=NOC[C@@H](O)COCc3ccco3)[C@H]1CC2,-0.862,-0.697 (inactive),-0.552 (inactive),-0.624 (inactive),-1.1,0.568 (inactive),-0.215,0.0447,-0.979,-0.185,1.27,-0.455,-0.773,3.16 (inactive),0.145,-0.693,-0.264,-0.378,0.239,1.09
CC(=O)OC[C@H]1O[C@@H](ON=C(C)CCN2CCCc3nc(C)c(C)cc32)[C@H](OC(C)=O)[C@@H](OC(C)=O)[C@@H]1OC(C)=O,1.55,0.215 (inactive),0.0313 (inactive),0.427 (inactive),0.993,-0.722 (inactive),-0.136,0.952,1.11,0.0781,0.541,-0.132,-0.638,-0.548 (inactive),1.03,1.29,0.804,1.26,0.855,-0.263
CC=CC1=C(CO)C(=O)[C@@H]2O[C@@H]2C1=O,0.114,-0.767 (inactive),-0.738 (inactive),-0.624 (inactive),-1.02,0.199 (inactive),-0.199,1.58,0.406,0.0083,0.148,-0.703,-1.79,-0.546 (inactive),0.799,0.571,1.01,1.17,1.57,1.49
CC(CCC(=O)OC[C@H]1O[C@H](C#Cc2ccccc2)C=C[C@@H]1Oc1ccc(C)cc1)=NO[C@H](C)c1cn([C@H](CO)Cc2ccccc2)nn1,1.05,1.62 (inactive),-0.372 (inactive),1.31 (inactive),1.05,0.171 (inactive),-0.239,0.689,0.695,-0.17,0.708,-0.164,-0.532,0.448 (inactive),0.17,0.197,0.217,1.12,0.655,0.282
CO[C@@H]1COC(=O)[C@@H](C)COC(=O)[C@@H](C)NC(=O)CC=C[C@@H]1C,1.55,-2.2 (inactive),-1.61 (inactive),-2.47 (inactive),-0.963,-0.801 (inactive),-0.154,1.6,-0.0403,-0.0041,0.155,-0.351,-1.08,-2.29 (inactive),1.22,0.571,0.318,1.33,1.73,0.675
CO[C@H]1COC(=O)[C@@H](C)COC(=O)[C@H](C)NC(=O)CC=C[C@H]1C,1.23,0.508 (inactive),0.0971 (inactive),-0.431 (inactive),0.0586,0.414 (inactive),-0.212,1.64,0.195,0.0673,0.473,-0.537,-1.73,-0.0731 (inactive),0.577,0.732,0.785,1.54,1.32,1.13
